In the supplement of paper PMC10646978:
± gives the standard deviation.

Key:
Conditions in all cases: modulator concentration 10 µM
[1] = tested on: RAW-Dual (murine macrophage reporter line); assay: NF-kB reporter (SEAP) activity fold change vs agonist alone; higher = enhanced NF-kB activity
Method in brief: (§1)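 In 384-well plates holding 50 000 RAW-Dual murine macrophage reporter cells per well, compound at 10 μM final was pre-incubated for 1 hour at 37 °C, after which a PRR agonist was added overnight. Supernatant SEAP read with QUANTI-Blue at 620 nm absorbance reported NF-κB, and Lucia luciferase read with QUANTI-Luc luminescence reported IRF. Fold change values come from dividing each reporter signal by the mean of agonist-only control wells on the same plate, averaged over replicate plates with propagated errors.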

[2] = tested on: RAW-Dual (murine macrophage reporter line); assay: IRF reporter (Lucia luciferase) activity fold change vs agonist alone; higher = enhanced IRF activity
Method in brief: as §1

[3] = tested on: RAW-Dual (murine macrophage reporter line); assay: viability score (confluency relative to resting cells, overnight) (fraction); higher = more viable, active = viable (0.7 or more)
Method in brief: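 RAW-Dual macrophages in 384-well plates were incubated overnight with compound, final concentration 10 μM. Confluency images from IncuCyte were processed in IncuCyte software into two masks covering all imaged wells. The viability score is each well's confluency relative to resting cells, and a compound met the cutoff when both masks exceeded 70% of resting cells.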

[4] = agonist: CpG ODN 1826 0.5 ug/mL

| SMILES | NF-kB reporter [1, 4] | NF-kB reporter ([1]; agonist: LPS 0.1 ug/mL) | NF-kB reporter ([1]; agonist: MPLA […]) | IRF reporter ([2]; agonist: 3'3'-cGAMP 10 ug/mL) | IRF reporter ([2]; agonist: LPS 0.1 ug/mL) | IRF reporter ([2]; agonist: MPLA […]) | viability score [3] |
| --- | --- | --- | --- | --- | --- | --- | --- |
| Cn1cc(CC(=O)NC2CCN(c3cc(C(F)(F)F)ncn3)CC2)c2ccccc21 | 1.45 ± 0.082 | 1.24 ± 0.1 | 1.13 ± 0.23 | 0.77 ± 0.039 | 1.24 ± 0.075 | 1.39 ± 0.1 | 0.929 (active) |
| Cc1n[nH]c(C)c1CCC(=O)NC1CCC(F)(F)CC1 | 0.921 ± 0.068 | 1.04 ± 0.12 | 0.879 ± 0.048 | 0.955 ± 0.062 | 1.18 ± 0.094 | 1.03 ± 0.28 | 1.02 (active) |
| CC(Oc1ccccc1)C(=O)NCc1cc(-c2ccncc2)n(C2CCCC2)n1 (configuration not stated) | 1.35 ± 0.1 | 1.24 ± 0.11 | 1.13 ± 0.12 | 1.02 ± 0.067 | 1.02 ± 0.064 | 1.12 ± 0.086 | 1 (active) |
| O=c1c(CN2CCC(O)(c3ccc(Br)cc3)CC2)coc2ccccc12 | 0.712 ± 0.056 | 0.953 ± 0.059 | 1.07 ± 0.066 | 0.676 ± 0.032 | 1.07 ± 0.14 | 0.85 ± 0.12 | 1.01 (active) |
| Cc1cc(Nc2cc(N3CCN(C)CC3)nc(Sc3ccc(NC(=O)C4CC4)cc3)n2)n[nH]1 | 0.0769 ± 0.0068 | 0.142 ± 0.0072 | 0.23 ± 0.021 | 0.136 ± 0.011 | 0.537 ± 0.041 | 0.451 ± 0.06 | 0.91 (active) |
| COc1c(-c2ccc3cc(NS(C)(=O)=O)ccc3c2)cc(-n2ccc(=O)[nH]c2=O)cc1C(C)(C)C | 0.43 ± 0.1 | 1.02 ± 0.056 | 0.827 ± 0.093 | 0.774 ± 0.043 | 1.2 ± 0.29 | 1.2 ± 0.15 | 1.01 (active) |
| CN1[C@@H]2CC[C@H]1C[C@@H](OC(c1ccccc1)c1ccccc1)C2.CS(=O)(=O)O | 0.95 ± 0.13 | 1.19 ± 0.5 | 1.48 ± 0.23 | 0.438 ± 0.013 | 0.934 ± 0.35 | 1.53 ± 0.15 |  |
| O=C1C(Cl)=C(N2CCCCC2)C(=O)N1c1cc(Cl)c(Cl)cc1Cl | 0.743 ± 0.063 | 0.737 ± 0.049 | 0.857 ± 0.03 | 0.352 ± 0.026 | 1.07 ± 0.1 | 1.01 ± 0.15 | 0.993 (active) |
| CC1SC(c2ccccc2)NC1=O (configuration not stated) | 1.04 ± 0.08 | 1.06 ± 0.065 | 0.952 ± 0.055 | 0.791 ± 0.026 | 1.42 ± 0.098 | 1.2 ± 0.12 | 0.999 (active) |
| Cc1ccc(-n2ncnc2-c2ccccc2C)cc1Cl | 0.759 ± 0.064 | 0.787 ± 0.044 | 1.14 ± 0.11 | 0.777 ± 0.052 | 1.48 ± 0.12 | 1.65 ± 0.21 | 0.996 (active) |
| COc1ccc(-c2nc(CNC(=O)C3CCN(c4cc(C5CC5)ncn4)CC3)cs2)cc1 | 0.957 ± 0.066 | 1.4 ± 0.11 | 1.16 ± 0.05 | 1.05 ± 0.062 | 1.24 ± 0.14 | 1.29 ± 0.25 | 1 (active) |
| O=C(COc1ccc(Cl)cc1)Nc1ccc(OC(F)(F)F)cc1 | 1.03 ± 0.069 | 1 ± 0.078 | 0.943 ± 0.043 | 0.989 ± 0.072 | 0.973 ± 0.1 | 0.88 ± 0.18 | 0.993 (active) |
| COc1ccc(C(=O)NCc2ccc(OCCN(C)C)cc2)cc1OC.Cl | 0.988 ± 0.15 | 1.05 ± 0.079 | 0.925 ± 0.059 | 0.88 ± 0.027 | 1.21 ± 0.1 | 1.08 ± 0.085 | 0.994 (active) |
| COC(=O)C1C(=O)C(=CNc2ccccc2O)C(=O)CC1(C)C (configuration not stated) | 1.66 ± 0.29 | 1.53 ± 0.13 | 2.44 ± 0.19 | 0.183 ± 0.011 | 1.19 ± 0.11 | 1.02 ± 0.14 | 0.557 (inactive) |
| NC1CONC1=O (configuration not stated) | 1.25 ± 0.3 | 1.09 ± 0.11 | 1 ± 0.082 | 0.937 ± 0.033 | 1.2 ± 0.17 | 1.11 ± 0.12 | 0.991 (active) |
| COc1ccc(C=C2C(=O)N(c3ccc(C(=O)O)cc3)N=C2C)cc1 | 0.794 ± 0.082 | 0.977 ± 0.072 | 1.02 ± 0.092 | 0.934 ± 0.052 | 1.22 ± 0.099 | 1.21 ± 0.17 | 1.01 (active) |
| CN(C)C/C=C/C(=O)Nc1cc2c(Nc3ccc(F)c(Cl)c3)ncnc2cc1O[C@H]1CCOC1 | 0.0842 ± 0.0066 | 0.28 ± 0.053 | 0.266 ± 0.033 | 0.0559 ± 0.0049 | 0.0747 ± 0.015 | 0.0463 ± 0.0039 | 0.56 (inactive) |
| C/C(=C(\CCOP(=O)(O)O)SC(=O)c1ccccc1)N(C=O)Cc1cnc(C)nc1N [Prestw-654] | 1.03 ± 0.19 | 1.25 ± 0.15 | 1.1 ± 0.13 | 0.943 ± 0.031 | 1.04 ± 0.15 | 1.28 ± 0.14 | 0.974 (active) |
| CSc1nc2ccc(Nc3nc(N4CCCC4)nc(N4CCCC4)n3)cc2s1 | 0.838 ± 0.086 | 0.962 ± 0.06 | 1.05 ± 0.096 | 0.906 ± 0.043 | 1.31 ± 0.13 | 1.55 ± 0.15 | 1.02 (active) |
| CC1(C)CC(=O)C2=C(C1)OC(N)=C(C#N)C21CCCCC1 | 1.01 ± 0.18 | 0.866 ± 0.07 | 0.895 ± 0.14 | 0.867 ± 0.024 | 1.13 ± 0.15 | 1.18 ± 0.14 | 1 (active) |
| O=C(O)C(=O)O.c1ccc(SCCc2ccncc2)cc1 | 1.06 ± 0.12 | 1.04 ± 0.076 | 1 ± 0.056 | 1.05 ± 0.24 | 1.07 ± 0.09 | 1.19 ± 0.17 | 1 (active) |
| COc1ccc([C@@H]2Sc3ccccc3N(CCN(C)C)C(=O)[C@@H]2OC(C)=O)cc1.Cl | 0.958 ± 0.074 | 1.02 ± 0.053 | 1.21 ± 0.064 | 0.969 ± 0.15 | 0.997 ± 0.11 | 1.05 ± 0.1 | 0.985 (active) |
| CCOC(=O)c1c(N2C(=O)C3C4C=CC(O4)C3C2=O)sc2c1CCCC2 (configuration not stated) | 0.87 ± 0.067 | 0.792 ± 0.11 | 0.77 ± 0.092 | 0.775 ± 0.038 | 0.962 ± 0.12 | 0.967 ± 0.18 | 0.934 (active) |
| Nc1c2c(nc3ccccc13)CCCC2 [Prestw-329] | 0.919 ± 0.075 | 0.967 ± 0.084 | 1.24 ± 0.11 | 1 ± 0.057 | 1.55 ± 0.12 | 1.66 ± 0.14 | 1 (active) |
